Screening data (PubChem BioAssay)
A selection: hits, their analogues and other compounds. The true share with any hit is near 3.8%.
IDH1 R132H inh: human IDH1 R132H inhibition; O75874; Potency, µM (doses to about 76.6 µM), hits mostly inhibitors; IDH1-R132H enzyme, NADPH consumption, diaphorase/resazurin fluorescence; 390,000 tested, 0.093% active; further: nearly all actives have a fitted effect of over 65% in size
Target sequence (O75874 whole entry R132H, stated change not applied): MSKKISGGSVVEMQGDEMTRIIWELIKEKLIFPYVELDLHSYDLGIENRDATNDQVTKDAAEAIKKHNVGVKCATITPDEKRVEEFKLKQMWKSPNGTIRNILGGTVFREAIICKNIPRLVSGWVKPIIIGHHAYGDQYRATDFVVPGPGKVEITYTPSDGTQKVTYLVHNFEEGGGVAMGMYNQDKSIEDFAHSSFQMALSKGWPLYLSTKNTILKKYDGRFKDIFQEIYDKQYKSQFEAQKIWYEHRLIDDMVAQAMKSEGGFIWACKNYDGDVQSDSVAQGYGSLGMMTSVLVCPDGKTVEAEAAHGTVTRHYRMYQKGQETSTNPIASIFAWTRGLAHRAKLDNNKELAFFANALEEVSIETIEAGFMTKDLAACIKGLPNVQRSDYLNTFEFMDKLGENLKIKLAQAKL
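IDH1-R132H (0.5 ug/mL dispensed) in pH 7.5 Tris buffer was preincubated 30 min with compound, then given a substrate mix of 0.016 mM NADPH and 2 mM alpha-KG for 80 min at room temperature; remaining NADPH was read by diaphorase/resazurin fluorescence.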
A549 viability: A549 cytotoxicity, counter-screen for Nrf2 inhibitors; Potency, µM (top dose mostly 46 µM), most hits filed as inhibitors; A549 ARE-Fluc cells, CellTiter-Fluor viability, 18-24 h; 390,000 tested, 0.16% active; AID 504648
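Cytotoxicity counterscreen: CellTiter-Fluor fluorescence was measured in A549 ARE_Fluc cells after 18-24 h of compound exposure in a concentration series. The subsequent BugLite luminescent read reports ARE-luciferase activity.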
Nrf2 block: Nrf2 pathway inhibition. Potency, µM (highest dose often 46 µM), actives largely listed as inhibitors. AID 504444. 360,000 tested, 2.1% active. A549 ARE-Fluc reporter, luciferase luminescence, 18-24 h; further: nearly all actives have a fitted effect of over 60% in size
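Nrf2 activity is the BugLite luminescence, read 15 min after reagent at room temperature, following CellTiter-Fluor cytotoxicity readout (30 min, 37C). Compound titrations were applied for 18-24 h to 5000 A549 ARE_Fluc cells/well in 5% FBS OPTI-MEM.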
ELG1 repair inh: ELG1-dependent DNA repair inhibition; HEK293T ELG1-luciferase reporter, luminescence, 16 h; DNA damage induced by 5-fluorouridine; Potency, µM (titrated, usually from 46.1 µM), most hits filed as inhibitors; 330,000 tested, 2.3% active; AID 504467; further: nearly all actives have a fitted effect of over 55% in size
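Cells (2,000 per well) received 5-fluorouridine plus test compound or DMSO and were incubated 16 hr at 37 °C, 5% CO2. Luciferase activity was read by luminescence 30 min after ONE-Glo addition; signal suppression marked inhibition of damage-induced ELG1 function.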
Nrf2 activator: activators of Nrf2 (ARE) signaling; AREc32 ARE-luciferase reporter (MCF7-derived line), luminescence, 24 h; Potency, µM (top dose mostly 46.1 µM), hits mostly activators; 410,000 tested, 0.31% active; AID 624171; further: nearly all actives have a fitted effect of over 65% in size
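AREc32_Fluc, 1000 cells/well, OPTI-MEM + 5% FBS, o/n 37 deg C 5% CO2; 23 nL cpd by pin tool, 24 hr; Steady-Glo 30 min RT, luminescence.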
Hits are given with their value; . = inactive; ? = inconclusive; / = not tested or not shown; [ ] = remark or other dose. The call rests on the fitted dose curve; in most records, active means well fitted curve in the direction sought with a large enough effect; inconclusive means small, poorly fitted or top-dose-only effect, or another doubt; inactive means no such curve, though single readings can be large; an effect the other way counts as inactive or inconclusive.

SMILES	IDH1 R132H inh	A549 viability	Nrf2 block	ELG1 repair inh	Nrf2 activator
CCOc1ccc(C(=O)CCC(=O)Nc2ccc(C)c(S(=O)(=O)N3CCCCC3)c2)cc1	.	.	?	.	.
COc1ccc(CNC(=O)CCc2c(C)c3cc4c(C)c(C)oc4cc3oc2=O)cc1OC	.	.	.	/	.
CC(=O)c1ccc(OCCCC(=O)Nc2ccc(C)c(S(=O)(=O)N3CCCCC3)c2)cc1	.	.	18.4µM	?	.
CCCCn1c(N)c(N(CC(C)C)C(=O)c2ccc(S(=O)(=O)N3CCCCCC3)cc2)c(=O)[nH]c1=O	.	.	.	?	.
N#CC1=C(N)N2C(=C(C#N)C1c1ccc(Br)cc1)Nc1ccccc12 (stereo not drawn)	.	?	11.6µM	2.91µM	.
CCOC(=O)c1ccc(OCC(=O)c2ccc(O)cc2O)cc1	.	.	?	?	.
N#CC(c1ccc(F)cc1)c1ccc(C(=O)c2ccc(F)cc2)cc1 (stereo not drawn)	.	.	15µM	?	.
O=C(Nc1nc2ccc(F)cc2s1)c1ccc([N+](=O)[O-])o1	.	/	/	/	3.2µM
Cc1ccc2nc(-c3ccc(NS(=O)(=O)c4ccccc4)cc3)sc2c1	.	.	?	?	.
Cc1sc(NC(=O)c2ccco2)c(C(Nc2ccccn2)c2ccccc2)c1C (stereo not drawn)	.	.	21µM	?	.
COc1ccc(C2=Nn3c(nnc3-c3cc(OC)ccc3OC)SC2)c(OC)c1	/	.	?	/	/
C/C(=N\NC(=S)Nc1ccc(C)c(C)c1)c1ccc(N2CCOCC2)cc1	.	.	.	23µM	.
C=CC[n+]1c(-c2ccc(OC)cc2)csc1NNC(=O)Nc1ccccc1	.	.	15µM	.	.
COc1ccc(NC(=O)COc2cccc3c2OC(C)(C)C3)cc1OC	.	.	18µM	?	.
Cc1cccc(C(=O)NC(C(=O)Nc2nc(-c3ccccn3)cs2)C(C)C)c1 (stereo not drawn)	.	?	?	2.9µM	.
CC1CCCCN1S(=O)(=O)c1cc2c3c(c1)CC(=O)N3CCC2 (stereo not drawn)	.	.	/	/	.
Cc1ccc(SCc2ccc(C(=O)Nc3cccc([N+](=O)[O-])c3)cc2)cc1	.	.	?	.	.
O=C(CN1CCN(c2nc(-c3ccccc3)cs2)CC1)NNC(=O)c1ccc(Br)cc1	.	.	.	?	.
CCCS(=O)(=O)N1CC(=O)N(c2ccc(Cl)cc2)C(C)(C(=O)NC2CCCC2)C1 (stereo not drawn)	.	.	.	/	.
FC(F)Oc1ccc(-n2cc(-c3ccccc3)[n+]3c2CCCCC3)cc1	.	?	.	16µM	.
O=C(c1ccccc1)c1c2c(cc3sc4ccccc4[n+]13)-c1cccc3cccc-2c13	?	16.4µM	20.6µM	18.4µM	.
CCc1ccc(CN(Cc2ccco2)C(=O)c2cc(-c3ccc(C)c(F)c3)on2)cc1	/	.	16µM	/	.
O=C(CN1C(=O)c2cccnc2Oc2ccc(Cl)cc21)Nc1ccccc1F	.	.	.	?	.
CCn1c(CCNC(=O)c2cccs2)nnc1SCC(=O)Nc1cccc(Cl)c1	.	/	.	/	.
Cn1nnnc1SCCCNCc1cc(Br)ccc1OCc1ccccc1	.	.	.	/	.
SMILES	IDH1 R132H inh	A549 viability	Nrf2 block	ELG1 repair inh	Nrf2 activator
CC(=O)Nc1ccc(S(=O)(=O)N2CCN=C2c2ccccc2)cc1	.	.	.	8.2µM	.
CC1CCC(NC(=O)COC(=O)c2ccco2)CC1 (stereo not drawn)	.	.	.	?	.
CCOC(=O)c1csc(NC(=O)c2ccccc2)n1	.	.	?	?	.
O=C(CCNC(=O)c1ccccc1)Nc1ccc(Cl)c(S(=O)(=O)N2CCCCC2)c1	.	.	?	16.4µM	.
CN(C=O)c1ccc(CSc2ccccc2)cc1	.	.	?	/	.
COc1ccccc1/C=C/c1nc(C#N)c(NCc2ccccc2)o1	/	.	.	/	.
O=C(Nc1cccc(C(F)(F)F)c1)c1ccc(-n2cncn2)nc1	.	.	?	?	.
Cn1c(SCc2ccc(F)cc2)nc2ccc(C(=O)NCc3ccc(F)cc3)cc21	.	?	23µM	/	.
O=C(COc1ccc([N+](=O)[O-])cc1)N1CCN(c2nnc(-c3ccccc3)c3ccccc23)CC1	.	.	23.1µM	.	.
COc1ccc(C(=O)NCCn2cc(SCc3cc(C)ccc3C)c3ccccc32)cc1	.	?	18µM	/	.
CC(=O)Nc1ccc(N=C(C2=C(O)c3ccccc3C2=O)c2ccccc2)cc1	.	21µM	21µM	.	.
O=C(C1=C(Nc2ccccc2)c2ccccc2S(=O)(=O)N1)c1ccccc1	.	.	.	16µM	.
Cn1nccc1C(=O)Nc1sc2c(c1C#N)CCCC2	.	.	.	.	.
Cc1ccccc1C(=O)Oc1cc(N)n(S(=O)(=O)c2ccccc2)n1	.	.	7.3µM	.	.
Cc1ccc2nc(-c3ccc(N=Nc4cc(S(=O)(=O)O)c5ccccc5c4O)cc3)sc2c1S(=O)(=O)O	/	13µM	.	/	/
CCOC(=O)N1CCc2c(sc3c2c(=O)n(CCc2ccccc2)c(=O)n3Cc2cc(C)ccc2C)C1	.	.	.	/	.
O=C1C(NS(=O)(=O)c2ccccc2)=C(N2CCN(c3ccc(F)cc3)CC2)C(=O)c2ccccc21	.	.	.	23µM	.
COc1cc2c(C#CCCO)c(-c3ccc(C#N)cc3)oc(=O)c2cc1OC	.	.	.	.	.
Nc1ccc2c(c1)N1CCN=C1S2	.	/	?	.	.
COc1ccc(-c2c(C)[nH]n3c(=O)c(Cc4ccccc4)c(C)nc23)cc1OC	.	.	?	?	.
CC(=O)N1CCC(N(Cc2ccc(C)o2)C(=O)Nc2cccc(C(F)(F)F)c2)CC1	.	.	.	/	.
CCOC(=O)c1c(S(=O)(=O)NCC(=O)Nc2cccc(SC)c2)c(C)n(C)c1C	.	.	/	/	.
CCOc1ccc(S(=O)(=O)N2CCC(C(=O)N3CCCCCC3)CC2)cc1C	.	.	18.4µM	.	.
CCN(CC(=O)Nc1ccc(NC(C)=O)cc1)C(=O)/C=C/c1cn(-c2ccccc2)nc1-c1ccc(C)cc1	.	.	?	8.2µM	.
CCCNC(=O)c1cc(C2CCCCN2C(=O)CCCc2ccccc2)on1 (stereo not drawn)	/	/	/	/	.
SMILES	IDH1 R132H inh	A549 viability	Nrf2 block	ELG1 repair inh	Nrf2 activator
COc1cc(NC(=O)C2CCCN(S(=O)(=O)c3cccc4nsnc34)C2)cc(OC)c1 (stereo not drawn)	.	.	?	23.1µM	.
COc1cc(/C=C/C(=O)OCC(=O)c2ccc(OC(F)F)cc2)ccc1O	.	.	.	18.3µM	.
CCCN(CC(=O)Nc1ccccc1C)C(=O)COc1c(C)cccc1C	.	.	.	.	.
CC1(C)Cc2nc3oc4c(N(CCO)Cc5ccccc5)ncnc4c3cc2CO1	.	.	?	18µM	.
CC(Sc1nc2ccccc2c(=O)n1CCCN1CCOCC1)C(=O)N1CCc2ccccc21 (stereo not drawn)	.	.	.	/	.
O=C(Nc1ccc(F)cc1)Nc1ccc2snnc2c1	.	.	23µM	/	.
CCOC(=O)c1c(C)oc2nc(C)nc(N(C)Cc3ccccc3)c12	.	.	13µM	/	.
N#Cc1c(N2CCN(C(=O)c3ccco3)CC2)nc(-c2ccccc2)c2c1CCCC2	.	?	18µM	26µM	.
Cc1ccc(C(=O)C[n+]2cc(-c3ccc(C)cc3)n3c2CCCCC3)cc1	.	.	?	16µM	.
